High-throughput results as filed in PubChem BioAssay.
Rows were chosen to be rich in hits. Some 2.3% of all compounds tested hit in one or more screens of this group.
Rtt109 Vps75: blocks Candida albicans Rtt109/Vps75 acetyltransferase activity; Q5AAJ8; purified Rtt109/Vps75, ThioGlo CoA-SH fluorescence, 4 h; inhibition, % at 34.9 µM; 330,000 tested, 0.16% active;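 active = inhibition of at least 50% in every replicate; inconclusive = best replicate reaches 50% inhibition but some replicates fall short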
PDI inh: inhibitors of human protein disulfide isomerase. P07237. PDI insulin aggregation turbidity, A650, 90 min. inhibition, % at 10 µM. 350,000 tested, 0.052% active. AID 588391;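 active = mean inhibition across replicates of 30% or more, whatever share of single replicates reach that level; inconclusive = mean inhibition below 30% while every single replicate reaches 30%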
SIRT5 block: sirtuin-5 (human) deacylase inhibition; 330,000 tested, 1.1% active; Purified SirT5, succinyl-peptide AMC, trypsin-coupled fluorescence; Q9NXA8; AID 652115; inhibition, % at 15 µM; in the data active = inhibition above about 15%; inconclusive = no clear call, values can overlap the other calls
Target sequence (Q9NXA8 whole entry, looked up): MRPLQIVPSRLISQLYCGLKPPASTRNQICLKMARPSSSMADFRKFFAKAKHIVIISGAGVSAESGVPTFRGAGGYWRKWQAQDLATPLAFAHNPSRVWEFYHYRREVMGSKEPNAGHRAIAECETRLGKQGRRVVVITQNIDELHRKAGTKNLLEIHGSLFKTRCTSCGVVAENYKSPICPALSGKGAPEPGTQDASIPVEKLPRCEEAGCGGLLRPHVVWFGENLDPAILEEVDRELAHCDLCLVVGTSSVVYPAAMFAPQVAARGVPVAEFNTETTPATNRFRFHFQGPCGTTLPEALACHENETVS
ERp5 inh: blocks human ERp5 reductase activity on insulin; AID 651711; inhibition, % at 9.99 µM; Q15084; ERp5 insulin aggregation, absorbance 650 nm, 90 min; 350,000 tested, 0.05% active;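 active = mean replicate inhibition above about 25%, with every replicate also reaching it, limit read from the data, passing the limit was not always enough; inconclusive = only one of those two criteria met; inactive = neither criterion met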
DENV2 CPE: DENV2-induced cell death inhibition; 350,000 tested, 1.7% active; CPE inhibition, % at 9.99 µM; AID 651640; DENV2-infected cells, cytopathic effect rescue, plate reader; in the data active = CPE inhibition above about 20%, passing the limit was not always enough; inconclusive = no clear call, values can overlap the other calls; tested in BHK-21 cells;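 also: 0% = median of neutral control wells and 100% = median of positive control wells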
* marks the source's active call; other numbers are inactive results; ? = inconclusive; / = no result shown; ! = not active in a repeat.

SMILES	Rtt109 Vps75	PDI inh	SIRT5 block	ERp5 inh	DENV2 CPE
CC(C)NC(=O)Nc1ccc2c(c1)C(=O)N([C@H](C)CO)C[C@H](C)[C@@H](CN(C)C(=O)NC(C)C)OCCCC[C@H](C)O2	/	/	5	1	4
CC(C)c1cn(CC[C@@H]2CC[C@@H](NC(=O)C3CC3)[C@@H](CO)O2)nn1	/	/	1	7	-4
COc1cccc2sc(NC(=O)c3ccc(S(=O)(=O)N4CCOCC4)cc3)nc12	-3	4	15*	-2	-6
C[C@H]1CN([C@@H](C)CO)C(=O)CCCn2cc(nn2)CO[C@@H]1CN(C)Cc1cccc(C(F)(F)F)c1	/	/	-20	44*	1
COC(=O)C[C@@H]1C[C@@H]2c3cc(NC(=O)Cc4ccncc4)ccc3O[C@@H]2[C@H](CO)O1	/	/	5	36*	2
C[C@@H]1CN([C@H](C)CO)C(=O)c2cc(NS(=O)(=O)c3ccccc3)ccc2O[C@@H](C)CCCCO[C@@H]1CN(C)C(=O)NC1CCCCC1	/	/	2	3	75*
CCNC(=O)NC(=O)CSc1nnc(-c2c[nH]c3ccccc23)o1	51*	2	-7	3	-3
N#Cc1ccc(-c2ccc(C3[C@@H]4CN(C(=O)c5ccc6c(c5)OCO6)C[C@H]3N4)cc2)cc1 (some centres not stated)	/	/	3	-4	6
NCC[C@@H]1CC[C@@H](NC(=O)Nc2ccc(F)cc2)[C@@H](CO)O1	/	/	-1	-3	-1
COc1ccc(S(=O)(=O)Nc2ccc3c(c2)C(=O)N([C@H](C)CO)C[C@H](C)[C@H](CN(C)Cc2ccncc2)OCCCC[C@@H](C)O3)cc1	/	/	0	1	22*
CN1C(=O)c2cc(NC(=O)c3cccc(F)c3)ccc2OC[C@H]2O[C@@H](CC(=O)N3CCc4ccccc4C3)CC[C@H]21	/	/	-2	6	31*
O=C(C[C@@H]1C[C@H]2c3cc(NC(=O)c4ccc5c(c4)OCO5)ccc3O[C@H]2[C@H](CO)O1)NCc1ccc(Oc2ccccc2)cc1	/	/	22*	-3	7
COc1ccccc1NC(=O)c1ccc(S(=O)(=O)N2CCOCC2)cc1	2	2	/	/	/
O=C(O)c1ccc(CSc2nnc(-c3ccc(Cl)cc3)o2)cc1	-8	-6	2	-1	-4
C[C@@H]1CN([C@H](C)CO)C(=O)c2cccc(NC(=O)c3nc4ccccc4s3)c2O[C@@H]1CN(C)Cc1ccc(C(F)(F)F)cc1	/	/	25*	0	-3
Cc1noc(C)c1NC(=O)N(C)C[C@H]1Oc2ccc(NC(=O)Nc3ccc(F)cc3)cc2CC(=O)N([C@H](C)CO)C[C@H]1C	/	/	-3	1	-6
CC(C)(C)OC(=O)N1CCC[C@@H]1C(=O)N1CCC[C@@H]1C(=O)NCc1ccccc1Cl	/	/	6	3	34*
C[C@@H]1CN([C@@H](C)CO)C(=O)c2cccc(NS(=O)(=O)c3ccc(Cl)cc3)c2O[C@@H]1CN(C)Cc1ccc(C(F)(F)F)cc1	/	/	0	23	6
O=[N+]([O-])c1cccc(N(CC(O)CN2CCCC2)S(=O)(=O)c2ccccc2)c1 (configuration not stated)	-6	0	-2	3	-2
CCCNC(=O)C[C@H]1CC[C@H]2[C@H](COc3ccc(NC(=O)c4cc(C)on4)cc3C(=O)N2C)O1	/	/	0	5	7
C[C@H]([C@H](O)c1ccccc1)N(C)C(=O)CN	-5	-1	21*	2	-2
COc1ccc(CN(C)C[C@@H]2OCCCC[C@@H](C)Oc3ccc(NC(=O)CCCN(C)C)cc3C(=O)N([C@@H](C)CO)C[C@@H]2C)cc1	/	/	2	-7	17
CCO[C@H]1OC(C(=O)NC2CC2)=C[C@@H](c2coc3ccccc3c2=O)[C@@H]1CCCO	13	-26	-2	1	-5
O=C1OC(NC(=O)c2ccccc2)C(n2cc(CO)nn2)=C1Cl (configuration not stated)	193*	23	/	/	/
CCC(CC)CN1CCC(CN2C(=S)NC[C@@H]2[C@@H](C)CC)CC1	6	-4	19*	-2	-4
SMILES	Rtt109 Vps75	PDI inh	SIRT5 block	ERp5 inh	DENV2 CPE
N#Cc1c(SCC(=O)Nc2nc3ccccc3s2)sc2c(O)cc(=O)[nH]c12	-2	-4	12	1	7
O=C(Nc1cc(F)ccc1F)N[C@@H]1CC[C@H](CCn2cc(C3CCCCC3)nn2)O[C@@H]1CO	/	/	2	-6	2
CN1C(=O)c2cc(NC(=O)c3cc(F)cc(F)c3)ccc2OC[C@H]2O[C@@H](CC(=O)O)CC[C@@H]21	/	/	1	-5	1
COc1cc(OC)cc(C(=O)N2CCC(N3CCN(c4ccccc4OC)CC3)CC2)c1	-11	14	24*	-1	4
C[C@@H]1CN([C@H](C)CO)C(=O)Cc2cc(NC(=O)Nc3ccc(F)cc3)ccc2O[C@H]1CN(C)S(=O)(=O)c1ccc(Cl)cc1	/	/	4	7	21*
Cc1ccc(S(=O)(=O)N[C@H]2C=C[C@H](CC(=O)NCc3ccc(Cl)c(Cl)c3)O[C@H]2CO)cc1	/	/	-2	0	1
CO[C@@H](CN(C)C(=O)c1ccccc1F)[C@@H](C)CN([C@@H](C)CO)S(=O)(=O)c1ccc(Cl)cc1	/	/	-2	-1	-2
C[C@H](CO)N1C[C@H](C)[C@H](CN(C)C(=O)Nc2cccc3ccccc23)Oc2ccc(NC(=O)Nc3cccc4ccccc34)cc2CC1=O	/	/	-3	/	-5
C[C@@H]1CN([C@H](C)CO)C(=O)c2cc(NC(=O)Cn3cnnn3)ccc2O[C@@H]1CN(C)S(=O)(=O)c1ccccc1	/	/	-6	6	-6
COc1cccc(-c2ccc3c(c2)O[C@@H](CN(C)C)[C@@H](C)CN([C@H](C)CO)S3(=O)=O)c1	/	/	-3	-2	-6
O=C(OCC(=O)N1CCOCC1)c1cc(=O)[nH]c2ccccc12	-4	4	-4	4	28*
CNC[C@H]1Oc2ccc(NS(=O)(=O)c3ccc(Cl)cc3)cc2C(=O)N([C@H](C)CO)C[C@H]1C	/	/	1	0	28*
COc1ccc(-c2cnc3c(c2)C(=O)N([C@H](C)CO)C[C@H](C)[C@@H](CN(C)C(=O)NC2CCCC2)O3)cc1	/	/	-9	-4	1
O=C(CSc1nnc2ccccn12)NNC(=O)c1ccc(Cl)cc1	-10	-2	-3	7	-3
C[C@H](CO)N1C[C@H](C)[C@@H](CN(C)Cc2cccnc2)Oc2cc(Br)ccc2S1(=O)=O	/	/	-8	-6	45*!
C[C@H]1CN([C@@H](C)CO)S(=O)(=O)c2ccc(C#CC3CCCCC3)cc2O[C@@H]1CN(C)Cc1cccnc1	/	/	18*	15	18
O=C1CSC2=NC3(CO)Oc4ccccc4[C@H]([C@H]3CO)N12	/	/	0	0	27*
C[C@@H]1CN([C@H](C)CO)S(=O)(=O)c2ccc(C#Cc3ccccc3F)cc2O[C@@H]1CN(C)C	/	/	0	4	-4
